AmpC detergent: qHTS Inhibitors of AmpC Beta-Lactamase (assay with detergent). AID 485294, 2010. 0.041% of 370,000 active. AmpC hydrolysis of nitrocefin, absorbance 480 nm, 0.01% Triton. P00811. Potency, µM (series often up to 114 µM), inactives show at the highest dose activity change, negative = inhibition, actives largely listed as inhibitors;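 note: potency is the fitted concentration of half-maximal effect; 0% = no-compound wells and -100% = no-enzyme wells; nearly all actives have a fitted effect of over 25% in size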
Target sequence (P00811 whole entry, looked up): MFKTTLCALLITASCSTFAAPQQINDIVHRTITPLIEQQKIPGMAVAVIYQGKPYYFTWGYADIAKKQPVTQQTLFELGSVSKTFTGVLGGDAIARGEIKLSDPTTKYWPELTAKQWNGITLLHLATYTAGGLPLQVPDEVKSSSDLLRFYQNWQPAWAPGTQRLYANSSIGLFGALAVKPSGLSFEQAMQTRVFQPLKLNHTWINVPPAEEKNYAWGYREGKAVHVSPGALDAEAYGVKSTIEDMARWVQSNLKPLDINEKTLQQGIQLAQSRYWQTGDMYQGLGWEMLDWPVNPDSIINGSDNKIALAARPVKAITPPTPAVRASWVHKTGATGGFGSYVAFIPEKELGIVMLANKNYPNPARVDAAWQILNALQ
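20 mM phosphate pH 7.0 + 0.01% (detergent screen) or 0.0001% Triton X-100; 5.3 nM AmpC reagent; cpd preinc 15 min RT; nitrocefin (800 uM stock) to start; A480 q20 s × 4 min; Activity was normalised to no-enzyme and no-compound control wells.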
Cycloheximide cs: Cycloheximide Counterscreen for Small Molecule Inhibitors of Shiga Toxin | max response, % | cell reporter, cycloheximide protein synthesis inhibition counterscreen | 12% of 300,000 active; in the data active = max response mostly above about 13%, no sharp cut-off; inactive = mostly below about 14%; note: read at 38.3 µM for the half of the compounds with a filed dose; 0% is about no effect
AmpC no deterg: qHTS Inhibitors of AmpC Beta-Lactamase (assay without detergent); P00811; AmpC nitrocefin hydrolysis, absorbance 480 nm, 0.0001% Triton; Potency, µM (doses to about 57.1 µM), inactives show at the top dose activity change, negative = inhibition, usual class: inhibitors; 0.52% of 330,000 active; AID 485341, 2010;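 note: potency is the fitted concentration of half-maximal effect; plate controls were no compound for no effect and no enzyme for full effect; nearly all actives have a fitted effect of over 20% in size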
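20 mM phosphate pH 7.0 + 0.01% (detergent screen) or 0.0001% Triton X-100; 5.3 nM AmpC reagent; cpd preinc 15 min RT; nitrocefin (800 uM stock) to start; A480 q20 s × 4 min; Activity was normalised to no-enzyme and no-compound control wells.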
NS1 inh: qHTS Assay for Inhibitors of Influenza NS1 Protein Function. Potency, µM (doses to about 46.1 µM), without a hit: at the highest dose activity, positive = more growth. 0.4% of 270,000 active. AID 2326, 2010; calls by dose curve; note: potency is the fitted concentration of half-maximal effect; actives are rising curves; nearly all actives have a fitted effect of over 50% in size
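Growth recovery, yeast-based: influenza A NS1 expressed in S. cerevisiae causes slow growth, and suppressors are detected by OD600. The parent strain without NS1 is used as positive control.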
Shiga toxin inh: A qHTS for Small Molecule Inhibitors of Shiga Toxin. inhibition, % at 38.7 µM. Vero cells, Shiga toxin protein synthesis inhibition reporter. 9.2% of 290,000 active; in the data active = inhibition mostly above about 28%, no sharp cut-off; inactive = mostly below about 43%; note: 0% is about no effect
The depositor's hits bear a star; ! = a repeat was not active. This is one part of a sample in which hits are shown more often than they occur. Unless noted, calls come from the whole dose curve; as a rule, active = well fitted curve in the direction sought with a large enough effect; inconclusive = small, poorly fitted or top-dose-only effect, or another doubt; inactive = no such curve, though single readings can be large; an effect the other way counts as inactive or inconclusive.

For O=C(O)c1ccc(OCc2ccc(C(=O)O)o2)cc1 the results were AmpC detergent -3%, Cycloheximide cs 15*, AmpC no deterg -6%, NS1 inh 6% and Shiga toxin inh 32.
For Cc1ccccc1-c1ccc(CN2CCN(C)C(CCO)C2)cc1 (stereo not given) the results were AmpC detergent inconclusive, Cycloheximide cs 11*, AmpC no deterg 35%, NS1 inh -2% and Shiga toxin inh 19*.
Nc1nn(-c2ccccc2)nc1C(=O)OCc1ccccc1 was read as AmpC detergent 9%, Cycloheximide cs 27*, AmpC no deterg -26%, NS1 inh -4% and Shiga toxin inh 48*.
Cc1cccc(NC(=O)Cn2nnc3ccccc32)c1 was read as AmpC detergent inconclusive, Cycloheximide cs 44*, AmpC no deterg -9% and Shiga toxin inh 136*.
`COc1ccc(CNC(=O)c2cc3ccccc3oc2=O)cc1` gave AmpC detergent 2%, Cycloheximide cs -2, AmpC no deterg -13%, NS1 inh -4% and Shiga toxin inh 3.
Screening COc1ccc(-c2nc(C(=O)N3CCN(C)CC3)sc2-c2ccc(OC)cc2)cc1 returned Cycloheximide cs -10 and Shiga toxin inh -3.
Screening CCOC(=O)c1sc(NC(=O)Nc2ccc(Cl)cc2)cc1C returned AmpC detergent -7%, Cycloheximide cs 46*, AmpC no deterg -44%, NS1 inh -32% and Shiga toxin inh 67*.
CC(=O)Nc1nnc(-c2ccc3c(c2)CCCC3)o1 was read as AmpC detergent 0%, Cycloheximide cs 46*, AmpC no deterg -19%, NS1 inh -68% and Shiga toxin inh 65*.
For O=C(c1cccc(COc2cccc3ccccc23)c1)N1CCCC1 the results were AmpC detergent -8%, Cycloheximide cs 40*, AmpC no deterg 67%, NS1 inh -21% and Shiga toxin inh 47*.
O=C(/C=C/c1cnc2ccccc2n1)NC12CC3CC(CC(C3)C1)C2 was read as AmpC detergent -11%, Cycloheximide cs 54*, AmpC no deterg -24%, NS1 inh -7% and Shiga toxin inh 136*.
`Cn1c(=O)c2sccc2n2c(CCC(=O)NCc3ccccc3)nnc12` gave AmpC detergent 17%.
`COc1ccc(NC(=O)Nc2cc(C)ccc2F)cc1OC` gave AmpC detergent -8%, Cycloheximide cs 18*, AmpC no deterg -19%, NS1 inh 6% and Shiga toxin inh 41*.
Screening O=C(CCNC(=O)c1ccccc1Cl)NCCCSc1ccccc1 returned AmpC detergent 1% and AmpC no deterg 0%.
`COc1cc(OC)cc(-c2cc(NC(C)=O)n[nH]2)c1` gave AmpC detergent -4%, Cycloheximide cs 11, AmpC no deterg -20%, NS1 inh 2% and Shiga toxin inh 1.
For Cc1ccccc1Nc1c(N)c(=O)oc2ccccc12 the results were AmpC detergent 2%, Cycloheximide cs 0, AmpC no deterg 0.32µM*, NS1 inh -2% and Shiga toxin inh -7.
COC(=O)c1ccccc1NC(=O)c1cc(-c2ccco2)on1 was read as AmpC detergent -3%, Cycloheximide cs -1, AmpC no deterg -25%, NS1 inh -11% and Shiga toxin inh -4.
For O=C(Cn1cc(C(=O)C(F)(F)F)c2ccccc21)NCc1ccco1 the results were AmpC detergent 6%, Cycloheximide cs 47*, AmpC no deterg -15% and Shiga toxin inh 53.
`Cc1ccc(NC(=O)c2ccc3c(c2)OCCO3)cc1` gave AmpC detergent -15%, Cycloheximide cs 0, AmpC no deterg -24%, NS1 inh -61% and Shiga toxin inh 72.
`COCCCN(C(C)=O)c1nc(-c2ccccc2)cs1` gave AmpC detergent 1%, Cycloheximide cs 39*, AmpC no deterg 23%, NS1 inh -17% and Shiga toxin inh 81*.
COc1ccc(CN2C(=O)N(c3cccc(C)c3)C(=O)C2CC(=O)Nc2ccc(F)cc2)cc1OC (stereo not given) was read as AmpC detergent -3%.
For COc1cccc2cc(C(=O)CS(=O)(=O)c3ccc(C(C)(C)C)cc3)c(=O)oc12 the results were AmpC detergent -1%, Cycloheximide cs -1, AmpC no deterg 18µM*, NS1 inh 13% and Shiga toxin inh -13.
For Fc1ccc(Cn2nnnc2C(c2cccs2)N2CCN(C3CCCCC3)CC2)cc1 (stereo not given) the results were AmpC detergent 4%, Cycloheximide cs 14*, AmpC no deterg -1%, NS1 inh 1% and Shiga toxin inh 55*.
For COc1ccccc1CNC(=O)Cn1ncn2c(cc3sccc32)c1=O the results were AmpC detergent 23%.
`O=C(NC(=S)Nc1ccc(Cc2ccncc2)cc1)c1ccccc1Cl` gave AmpC detergent -6%, Cycloheximide cs 0, AmpC no deterg -15%, NS1 inh 9% and Shiga toxin inh -7.
CCOc1ccccc1Nc1ccc(C(=O)O)cc1N was read as AmpC detergent -4%, Cycloheximide cs 10, AmpC no deterg -19%, NS1 inh -7% and Shiga toxin inh -6.
`COc1cccc(OCc2cc(C(=O)N(C)Cc3nc4ccccc4[nH]3)no2)c1` gave AmpC detergent 12%, Cycloheximide cs 38*, AmpC no deterg -7%, NS1 inh -10% and Shiga toxin inh 125*.
For CN(CCOc1ccccc1)C(=O)C1CCC(=O)N(CCc2ccc(Cl)cc2)C1 (stereo not given) the results were AmpC detergent 3%, Cycloheximide cs 46*, AmpC no deterg 213%, NS1 inh 2% and Shiga toxin inh 87*.
`CCOC(=O)C1C(O)=CC(=O)CC1c1ccccc1` (stereo not given) gave AmpC detergent -11% and AmpC no deterg -30%.
Screening CCOP(=O)(OCC)/C(=N/OC(=O)c1ccc(Cl)cc1Cl)C(N)=O returned AmpC detergent 4%, Cycloheximide cs -2, AmpC no deterg -21%, NS1 inh 3% and Shiga toxin inh 9.
For Cc1cc(C)n(-c2nc(Nc3ccccc3)nc(-n3nc(C)cc3C)n2)n1 the results were AmpC detergent -2%, Cycloheximide cs 8, AmpC no deterg -11%, NS1 inh -17% and Shiga toxin inh -22.
CC1CCc2nc(/C(C#N)=C/c3ccncc3)sc2C1 (stereo not given) was read as AmpC detergent 4%, Cycloheximide cs 38*, AmpC no deterg -17% and Shiga toxin inh 96*.
NNS(=O)(=O)c1ccc(Sc2ccccn2)c([N+](=O)[O-])c1 was read as AmpC detergent 0%, Cycloheximide cs 15*, AmpC no deterg -49%, NS1 inh 1% and Shiga toxin inh 36.

Screening data (PubChem BioAssay)
